Most compounds without a hit are left out; they make up all but 19% or so of the library.
HT1080 IDH1KD tx – qHTS for induction of synthetic lethality in tumor cells producing 2HG: qHTS for the HT-1080-IDH1KD cell line; 360,000 compounds, 2% hits; Potency, µM (doses to about 46.1 µM), inactives show at the top dose activity, negative = toxicity, usual class: cytotoxic; HT-1080 IDH1 knockdown viability, ATP luminescence, 48 h;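 further: potency means the concentration at half of the fitted maximal effect; 0% = DMSO wells and -100% = cell-free medium wells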
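Cytotoxicity counter-line: IDH1KD HT-1080, 48 h, CellTiter-Glo. Curves classed by r2, magnitude and activity.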
IL-1B inflam inh – qHTS for Inhibitors of Inflammasome Signaling: IL-1-beta AlphaLISA Primary Screen | THP-1 LPS/ATP IL-1B secretion, AlphaLISA, 16 h; stronger effect = lower value | activity change, % at 57.5 µM | 360,000 compounds, 4.7% hits | AID 743279, 2014; in the data active means activity change below about -50%; inconclusive means mostly about -30% to -49%
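THP-1 cells pretreated 1 hr with compounds (up to 57.5 uM final), then stimulated with LPS (250 ng/mL final) plus ATP (1.25 mM final); secreted IL-1B measured by AlphaLISA after 16 hr, decreased signal indicating inhibition.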
DT40 TDP1 no CPT – qHTS for Inhibitors of human tyrosyl-DNA phosphodiesterase 1 (TDP1): qHTS in cells in absence of CPT. DT40 Tdp1-/- hTDP1 cells, no CPT, ATP luminescence, 48 h. 420,000 compounds, 15% hits. Potency, µM (doses to about 46.2 µM), for inactives: top-dose activity change, negative = growth inhibition, actives largely listed as inhibitors. AID 686978, 2013; further: potency means the concentration at half of the fitted maximal effect; nearly all actives have a fitted effect of over 55% in size
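Luminescent ATP content (CellTiter-Glo) served as the growth readout. Knockout chicken DT40 cells expressing human TDP1 were exposed to compounds without camptothecin for a minimum 48 hr at 37 °C.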
TDP1 cell CPT – qHTS for Inhibitors of human tyrosyl-DNA phosphodiesterase 1 (TDP1): qHTS in cells in presence of CPT. chicken DT40 Tdp1-/-;hTDP1 cells + 20 nM CPT, ATP luminescence, 48 h. Potency, µM (series often up to 46.2 µM), without a hit: top-dose activity change, negative = growth inhibition, most hits filed as inhibitors. 420,000 compounds, 12% hits. AID 686979, 2013; further: potency means the concentration at half of the fitted maximal effect; nearly all actives have a fitted effect of over 55% in size
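Cell growth measured by CellTiter-Glo luminescence after a minimum 48 h, 37 C compound exposure with 20 nM CPT in Tdp1-knockout DT40 cells stably expressing hTDP1, seeded 400/well; qHTS titration format.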
HT1080-NT tox – qHTS for induction of synthetic lethality in tumor cells producing 2HG: qHTS for the HT-1080-NT fibrosarcoma cell line | HT-1080-NT fibrosarcoma viability, CellTiter-Glo ATP luminescence, 48 h | Potency, µM (titrated, usually from 46.1 µM), without a hit: at the top dose activity, negative = less viability, most hits filed as cytotoxic | 360,000 compounds, 1.6% hits | AID 686970, 2013;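 further: NT is the 2HG producing partner of a matched IDH1 knockdown line; potency means the concentration at half of the fitted maximal effect; 0% = DMSO-treated cells and -100% = media-only wells without cells; nearly all actives have a fitted effect of over 55% in size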
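A 48-hour cytotoxicity screen used HT-1080-NT cells plated 2 hours before compound delivery. ATP-based CellTiter-Glo luminescence measured viability, normalized to DMSO and no-cell controls.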
An asterisk follows results filed as active; ? = inconclusive; . = not tested or not shown; [ ] = dose if it differs, or a comment. Unless noted, the call rests on the fitted dose curve; in most records, active means well fitted curve in the direction sought with a large enough effect; inconclusive means small, poorly fitted or top-dose-only effect, or another doubt; inactive means no such curve, though single readings can be large; an effect the other way counts as inactive or inconclusive. Unless noted, on the % scale 0 is the no-effect control and ±100 the full control effect.

SMILES	HT1080 IDH1KD tx	IL-1B inflam inh	DT40 TDP1 no CPT	TDP1 cell CPT	HT1080-NT tox
C[C@H](NC(=O)c1nc[nH]c1C(=O)NC1CCN(C(=O)OC(C)(C)C)CC1)C(=O)OC(C)(C)C	-2%	-5	?	18µM*	-2%
C=CCN(Cc1nc(-c2ccccc2)no1)C(=O)c1ccoc1C	4%	-7	?	29µM*	-1%
Cc1ccc(NC(=O)CCn2c(=O)c3cccn3c3ccccc32)c(C)c1	-15%	0	21µM*	?	-1%
CCOC(=O)c1cc(-c2ccc(OC)cc2)nc2c1c(C)nn2CCC(N)=S	?	?	?	?	-23%
CCOCCCNCC(=O)NCC1CCCCC1	6%	-5	-13%	1%	2%
CC1(Cc2ccccc2OC(F)(F)F)C(=O)Nc2ccc(S(=O)(=O)NC3CCCCC3)cc21 (centres undefined)	?	-2	?	?	?
Cc1sc2ncnc(N3CCC(C(=O)NCC(=O)Nc4ccc(F)c(F)c4)CC3)c2c1C	-21%	-79*	?	?	-17%
CCCN1C(=O)/C(=C/c2ccc(N3CCCC3)c(C)c2)NC1=S	-8%	-25	21µM*	16µM*	-11%
CCN(CC(=O)Nc1ccc(C)c(F)c1)CC(=O)NC(C)C	-3%	-4	-26%	-1%	-4%
Cc1ccc(-n2nnnc2C(Cl)c2nnnn2-c2ccc(C)cc2)cc1	?	-59*	8.2µM*	15µM*	?
CCNC(=O)c1cc(NC(=O)COC)cc2nc(-c3ccncc3)n(C)c12	.	.	-15%	?	.
Cc1ccc2nc(N(CCCN(C)C)C(=O)CN3C(=O)c4ccccc4C3=O)sc2c1	-1%	-8	-3%	-16%	4%
CCc1cc2c(=O)c(-c3nc4ccccc4n3C)coc2c(CN2CCC(C)CC2)c1O	14%	55	6.5µM*	?	12%
CNc1nc(-c2cccc(C(=O)N(C)C)c2)cn2ccnc12	15%	0	-5%	-4%	?
O=C(CSc1nc(-c2ccco2)cc(C(F)(F)F)n1)NC1CCCC1	0%	-6	?	21µM*	9%
Cc1nn(C)c(C)c1S(=O)(=O)N(CC(=O)NCCN1CCOCC1)c1ccc(C(C)C)cc1	0%	1	-2%	-2%	16%
COc1ccc(C)cc1NC(=O)CSc1nc2ccccc2nc1N1CC(C)OC(C)C1 (centres undefined)	-12%	5	26µM*	23µM*	9%
O=C(Nc1ccc(S(=O)(=O)N2CCOCC2)cc1)c1cc(-c2cc(Cl)ccc2O)n[nH]1	16µM*	?	5.8µM*	6.5µM*	?
CCc1ccc(Nc2n[n+](-c3ccccc3)c(-c3ccc(SC)cc3)s2)cc1	?	-16	6.5µM*	6.5µM*	?
O=C1C(=Nc2cccc(Cl)c2)CC(c2ccc(Cl)cc2)N1c1cccc(Cl)c1 (centres undefined)	8%	14	?	-30%	11%
COc1ccc(NC(=O)Cn2c(=O)cnc3ccccc32)cc1S(=O)(=O)N1CCCCC1	-1%	7	-2%	-27%	7%
CC(C)NC(=O)C1(C)CN(S(C)(=O)=O)CC(=O)N1C1CC1 (centres undefined)	11%	10	13%	30%	13%
COc1ccc(OC)c(CNC(=O)CSc2c3c(nc4cc(Cl)ccc24)CCCC3)c1	.	.	23µM*	16µM*	.
COc1ccc(CNC(=O)C(c2ccco2)N(Cc2cccs2)C(=O)Cc2cccs2)cc1 (centres undefined)	-2%	-52*	?	?	-19%
Cc1cc(N2CCC(C)CC2)c(F)cc1[N+](=O)[O-]	8%	7	-9%	-18%	16%
SMILES	HT1080 IDH1KD tx	IL-1B inflam inh	DT40 TDP1 no CPT	TDP1 cell CPT	HT1080-NT tox
Cc1cccc(NS(=O)(=O)c2cccc(C(=O)N3CCCC(C(F)(F)F)C3)c2)c1 (centres undefined)	-7%	0	?	?	0%
Cc1ccc(-c2cn3cccnc3n2)cc1NC(=O)C(C)(C)Oc1ccc(Cl)cc1	.	.	18µM*	?	.
Cc1cccc2c(C(=O)N3CCN(C(=O)c4ccco4)CC3)cc(-c3cccc(Br)c3)nc12	18µM*	-71*	?	?	?
COc1cccc(N2CCN(C(=O)c3c4c(nc5ccccc35)C(=O)N(C3CCCCC3)C4)CC2)c1	.	.	16µM*	21µM*	.
O=C(c1cccc(Cl)c1Cl)N(Cc1ccco1)Cc1cccs1	.	.	11µM*	?	.
COc1cccc(C(=O)Nc2ccccc2)c1	-3%	-21	-12%	-1%	6%
CCOc1ccccc1CNC(=O)Cc1ccc(NC(=O)N2CCCCc3ccccc32)cc1	.	.	9.2µM*	12µM*	.
COc1ccc(C(=O)Nc2cccc(NC(C)=O)c2)cc1	2%	58	-13%	-3%	-1%
O=C(NCc1cccnc1)C(=O)Nc1nc(C23CC4CC(CC(C4)C2)C3)cs1	-11%	16	16µM*	?	23%
O=S(=O)(NCCCCNS(=O)(=O)c1cccc2cccnc12)c1cccc2cccnc12	.	.	-22%	3%	.
COc1ccc(CNC(=O)CCc2cn(Cc3cc(C)ccc3C)c3ccccc23)cc1OC	.	.	5.8µM*	4.6µM*	.
Cc1nc2ccccc2n1S(=O)(=O)c1ccc(S(=O)(=O)N2CCCCCC2)cc1	-1%	16	-4%	-7%	2%
CC(=O)N1CCc2c(sc3c2c(=O)n(-c2ccccc2)c(=O)n3CC(=O)Nc2ccccc2C)C1	.	.	0%	18%	.
Cn1c(O)c(N=NC(=O)c2cc(-c3cccs3)nc3ccccc23)c2ccccc21	-19%	15	?	?	-8%

Compound activity from PubChem BioAssay.
